Source: PubChem BioAssay AID504447 (The Scripps Research Institute Molecular Screening Center, 2011)
Results with a measured potency or affinity are listed apart. Calls of active or inactive are those of the source. How the calls were made is not given here.

Biological target: Peroxisome proliferator-activated receptor gamma (Homo sapiens) (UniProt P37231)
Assay: PPARg partial agonists, dose response, cell-based, luminescence, assay provider (AID 504447)
Conditions: cell-based PPARg reporter, luciferase luminescence, partial agonism; series mostly up to 5 µM

Peroxisome proliferator-activated receptor gamma (Homo sapiens), sequence (P37231 whole entry, looked up): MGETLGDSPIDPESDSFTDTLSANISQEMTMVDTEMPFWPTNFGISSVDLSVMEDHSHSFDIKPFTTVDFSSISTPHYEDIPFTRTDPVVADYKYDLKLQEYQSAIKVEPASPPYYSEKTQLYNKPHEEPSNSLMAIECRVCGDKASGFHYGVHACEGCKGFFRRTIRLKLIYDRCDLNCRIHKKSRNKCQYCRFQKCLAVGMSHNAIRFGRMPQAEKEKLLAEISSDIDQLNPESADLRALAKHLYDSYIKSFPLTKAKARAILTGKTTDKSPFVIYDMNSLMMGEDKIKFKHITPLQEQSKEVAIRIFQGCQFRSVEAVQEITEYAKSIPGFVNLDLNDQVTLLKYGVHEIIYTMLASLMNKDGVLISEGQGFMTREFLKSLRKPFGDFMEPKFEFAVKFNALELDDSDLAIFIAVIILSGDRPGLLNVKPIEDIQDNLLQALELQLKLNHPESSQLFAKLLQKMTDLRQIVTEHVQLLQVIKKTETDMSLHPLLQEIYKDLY

O=C(CNC(=O)c1nc[nH]c1C(=O)N1CCc2ccccc2C1)OCc1ccccc1
outcome: inactive

O=C(O)CCN1C(=O)/C(=C/c2ccccc2)SC1=S
outcome: inactive

Cc1ccc2nc(N3C(=O)C(O)=C(C(=O)c4ccco4)C3c3ccc(O)cc3)sc2c1 (stereo unspecified)
outcome: inactive

O=C(c1nc2ccccn2c1CN1CCCC(O)C1)N1CCN(C2CCCCC2)CC1 (stereo unspecified)
outcome: inactive

O=c1c2cn(Cc3ccc(F)cc3)c3ccc(F)cc3c-2nn1Cc1ccc(F)cc1
outcome: inactive

COCCn1cnc2c1c(=O)n(Cc1cc(C(C)=O)ccc1OC)c(=O)n2Cc1ccccc1
outcome: inactive

COc1ccc(C=NNS(=O)(=O)c2ccc(F)cc2)cc1COc1cc(F)ccc1[N+](=O)[O-]
outcome: inactive

O=c1c2cn(Cc3ccc(F)cc3)c3ccccc3c-2nn1Cc1ccc(F)cc1
outcome: inactive

Cc1ccc(-c2nnc(Nc3ccc(O)cc3)c3ccccc23)cc1S(=O)(=O)NCCO
outcome: inactive

COc1ccccc1NC(=O)C(=O)c1cn(CC(=O)N2CCOCC2)c2ccccc12
outcome: inactive

Cc1ccc2[nH]c(=O)c(CN(Cc3cccs3)Cc3nnnn3CC3CCCO3)cc2c1 (stereo unspecified)
outcome: inactive

O=C(O)COc1ccccc1/C=C1\SC(=S)N(NC(=O)c2ccccc2O)C1=O
outcome: inactive

O=C(COc1coc(CN2CCc3ccccc3C2)cc1=O)Nc1ccc(F)cc1F
outcome: inactive

O=C1CC(N2CCN(Cc3ccc4c(c3)OCO4)CC2)C(=O)N1Cc1ccc(N2CCCC2=O)cc1 (stereo unspecified)
outcome: inactive

COc1ccc(CN(Cc2ccccn2)C(=O)CN2C(=O)C(C)Oc3ccccc32)cc1 (stereo unspecified)
outcome: inactive

O=C(O)CCN1C(=O)/C(=C/c2ccccc2Cl)SC1=S
outcome: inactive

CCOc1cc(N2CCOCC2)c(OCC)cc1NC(=O)c1ccc2ccccc2n1
outcome: inactive

COc1ccc(S(=O)(=O)N2CCCCC2)cc1NC(=O)C1CSC2(C)CCC(=O)N12 (stereo unspecified)
outcome: inactive

COc1cc(/C=C(\NC(=O)c2ccccc2)C(=O)NC(C(=O)O)c2ccccc2)cc(OC)c1OC (stereo unspecified)
outcome: inactive

CC(C)OC(=O)CCN1C(=O)/C(=C/c2ccccc2)SC1=S
outcome: inactive

S=C(NCCc1ccccc1)N1CCn2cccc2C1c1ccncc1 (stereo unspecified)
outcome: inactive

Cc1cccc(NC(=O)CN2C(=O)/C(=C3\SC(=S)N(CC4CCCO4)C3=O)c3ccccc32)c1 (stereo unspecified)
outcome: inactive

Cc1c(-n2cc(C(=O)c3cc(F)ccc3O)cc(C#N)c2=O)c(=O)n(-c2ccccc2)n1C
outcome: inactive

COc1ccc(-c2cc(C(=O)NC(C)c3ccccn3)c3ccccc3n2)cc1OC (stereo unspecified)
outcome: inactive

CCC(=O)c1ccc(OCC(=O)OC(C)C(=O)Nc2c(C)n(C)n(-c3ccccc3)c2=O)cc1 (stereo unspecified)
outcome: inactive

O=C(NC(Cc1ccccc1)C(=O)N1CCN(c2ccccc2O)CC1)c1ccccc1 (stereo unspecified)
outcome: inactive

CN(CCNC(=O)C1CCCN(c2ncnc3c2nc2n3CCCCC2)C1)Cc1ccccc1 (stereo unspecified)
outcome: inactive

O=C(Nc1c(C(=O)Nc2ccc3c(c2)OCCO3)cnn1-c1ccccc1Cl)c1ccco1
outcome: inactive

CCOc1cccc(/C(O)=C2/C(=O)C(=O)N(CCN3CCOCC3)C2c2ccncc2)c1 (stereo unspecified)
outcome: inactive

Cc1cc(N2C(=O)C(O)=C(C(=O)c3cccs3)C2c2cccc(Br)c2)no1 (stereo unspecified)
outcome: inactive

CCOc1cc(C2C(C(=O)OC)=CN(Cc3ccc(Cl)cc3)C=C2C(=O)OC)ccc1O
outcome: inactive
